# Test results taken from PubChem BioAssay.
# Unmarked numbers belong to inactive results. The source made the active and inactive calls.
# Assay: S. cerevisiae growth modulation with rapamycin, primary screen, strain BY4716, OD600, 96 h (AID 1091); also: test concentration not given here
# Conditions: higher = more signal, called active from +8 up or from −8 down
row,Structure (SMILES),z-score
1,CCCCCCc1nc(CCCc2cc3c(c(CCCCCC)n2)[Si](C(C)C)(C(C)C)OC3)cc2c1[Si](C(C)C)(C(C)C)OC2,0.256
2,COc1cccc(C(=O)O[C@H]2CC[C@]3(C)C4=C(CCC3C2(C)C)[C@]2(C)CC[C@H]([C@H](C)CCCC(C)C)[C@@]2(C)CC4)c1 (some centres not stated),-0.166
3,O=C1N(CCS(=O)(=O)c2ccccc2)Cc2ccccc2C[C@]12N=C(c1ccc(OCCCO)cc1)O[C@@H]2c1ccccc1,4.94
4,O=C1C2C=CC(C(O)c3cccs3)N(Nc3ccccc3F)C2C(=O)N1c1ccccc1 (configuration not stated),-0.867
5,COc1ccc(NN2C(C(O)c3ccc(OC)c(OCc4ccccc4)c3)C=CC3C(=O)N(C4CCCCC4)C(=O)C32)cc1 (configuration not stated),-0.724
6,CCOc1cc(C(O)C2C=CC3C(=O)N(c4ccccc4)C(=O)C3N2Nc2ccc([N+](=O)[O-])cc2)ccc1O (configuration not stated),-0.364
7,COCCOC(=O)N1C(=O)[C@@]2(c3cc(C#CCNC(N)=O)ccc31)[C@H](C(=O)N1CCN(c3ncccn3)CC1)[C@H]1C(=O)O[C@H](c3ccccc3)[C@H](c3ccccc3)N1[C@@H]2c1ccccc1OCCO,4.95
8,C=CC[C@]1(C(=O)N2CCOCC2)N=C(c2ccc(OCCCO)cc2)O[C@H]1c1ccccc1,-1.67
9,CCOC(=O)C1=CC[C@@H](c2ccccc2)N(S(=O)(=O)c2ccc(C)cc2)[C@H]1C(=O)OCC,1.94
10,CC=CC(O)C1C=CC2C(=O)N(c3ccccc3)C(=O)C2N1Nc1ccc(C(C)C)cc1 (configuration not stated),1.06
11,O=C1OCCC=C[C@H]2OC34C=CCN(c5ccc6ccccc6c5)C(=O)[C@H]3N(CCCCCO)C(=O)[C@@H]4C12 (some centres not stated),-0.8
12,CCOC(=O)C[C@H]1[C@H](OC(=O)c2ccc(C(=O)c3ccccc3)cc2)[C@@H](NC(=O)C2CCCCC2)c2cc(OCCCO)ccc2N1C(=O)c1ccccc1,-0.155
13,[N-]=[N+]=Nc1ccccc1[C@@H]1OC(c2ccc(OCCCO)cc2)=N[C@]1(CCS(=O)(=O)c1ccccc1)C(=O)N1CCOCC1,1.72
14,NC(=O)NCC#Cc1ccc2c(c1)[C@]1(C(=O)N2)[C@H](C(=O)N2CCCCCCC2)[C@H]2C(=O)O[C@H](c3ccccc3)[C@H](c3ccccc3)N2[C@@H]1c1ccc(OCCO)cc1,4.58
15,O=C(NCc1ccccc1)[C@]1(CCS(=O)(=O)c2ccccc2)N=C(c2ccc(OCCCO)cc2)O[C@@H]1c1ccccc1,36.9 (active)
16,C=C(C(=O)CC[C@H](OC(C)=O)c1ccc(OCCO)cc1)C(C)C,-4.29
17,CCCCCN1CC=CC23O[C@@H]4/C=C\CCC(C)OC(=O)C4[C@H]2C(=O)N(CCCCCO)[C@@H]3C1=O (some centres not stated),-1.39
18,O=C1[C@]2(CO)C=C(Br)[C@@H](C[C@@H]2c2ccccc2)[C@@]12CO2,-0.666
19,CC(C)C(O)C1C=CC2C(=O)N(c3ccccc3)C(=O)C2N1Nc1ccc(C#N)cc1 (configuration not stated),1.39
20,O=C(CS)NCCCCCCNC(=O)[C@H]1C[C@H]2C(=O)N3CCC[C@H]3C(=O)N2[C@H]1c1cccc(OCCO)c1,0.0927
21,COCC(=C=CC[C@H](O)c1ccc(OCCO)cc1)C[C@H](O)c1cc(Cl)cc(Cl)c1O,-3.87
22,CN1CCC(CCCO)=CC1c1ccc(CN2CCCC2)cc1 (configuration not stated),-0.763
23,COCCOC(=O)N1C(=O)[C@@]2(c3cc(C#CCC(C(=O)OC)C(=O)OC)ccc31)[C@H](c1ccccc1OCCO)N1[C@H](c3ccccc3)[C@H](c3ccccc3)OC(=O)[C@H]1[C@@H]2C(=O)N1CCc2cc(OC)c(OC)cc2C1,3.89
24,COc1ccc(CCNC(=O)[C@@]2(c3ccc([N+](=O)[O-])cc3)CC(=O)N(CC34CC5CC(CC(C5)C3)C4)[C@@H]2c2ccc(CO)cc2)cc1,6.65
25,Cc1ccccc1C(O)C1C=CC2C(=O)N(C)C(=O)C2N1Nc1ccccc1 (configuration not stated),-0.0194
26,O=C1c2ccccc2[C@@]2(Cc3ccccc3N(Cc3ccccc3)C2=O)[C@H](c2ccc(CO)cc2)N1C1CCCCC1,-0.619
27,O=C1O[C@H](c2ccccc2)[C@H](c2ccccc2)N2[C@H]1[C@@H](C(=O)Nc1nc3ccccc3s1)[C@]1(C(=O)Nc3ccccc31)[C@H]2c1ccc(O)cc1,0.677
